An excerpt weighted towards active compounds, which were near 2.8% of everything screened.
IP6K1 inh: blocks human inositol hexakisphosphate kinase 1. IP6K1 kinase, ADP-Glo luminescence, 2 h; hits give low values. 140,000 tested, 0.81% active. Q92551. activity change, % (series mostly up to about 58 µM); in the data active means activity change below about -25%
Target sequence (Q92551 whole entry, looked up): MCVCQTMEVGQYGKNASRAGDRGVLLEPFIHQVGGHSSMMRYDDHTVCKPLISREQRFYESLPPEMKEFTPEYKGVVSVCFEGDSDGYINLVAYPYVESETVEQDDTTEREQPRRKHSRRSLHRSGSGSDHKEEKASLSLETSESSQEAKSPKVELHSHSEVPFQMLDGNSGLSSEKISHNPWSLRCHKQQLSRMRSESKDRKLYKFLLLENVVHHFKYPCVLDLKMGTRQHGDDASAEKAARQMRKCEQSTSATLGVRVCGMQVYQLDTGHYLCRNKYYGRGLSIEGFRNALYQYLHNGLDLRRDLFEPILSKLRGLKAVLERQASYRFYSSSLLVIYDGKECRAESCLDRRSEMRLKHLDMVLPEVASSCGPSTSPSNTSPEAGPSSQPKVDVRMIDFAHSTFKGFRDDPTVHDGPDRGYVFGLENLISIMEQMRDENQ
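ADP-Glo luminescence measures ADP made by human IP6K1 during a 2 h RT reaction with ATP/IP6 (mix at 1.3 mM/130 uM); top library doses 57.5 and 19.1 uM final.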
KDM5B inh: inhibitors of human KDM5B histone demethylase; AID 1347165; 220,000 tested, 2.6% active; Potency, µM (titrated, usually from 57.7 µM), hits mostly inhibitors; KDM5B demethylase, FDH-coupled NADH fluorescence (FDH is formaldehyde dehydrogenase); Q9UGL1; active means well fitted inhibition curve with a large enough effect; inconclusive means small, poorly fitted or top-dose-only effect; inactive means no such curve, though single readings can be large or run the other way; further: nearly all actives have a fitted effect of over 70% in size
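Coupled FDH/NAD⁺ fluorescence readout. KDM5BΔAP 200 nM final; compound titration, 10 min RT preincubation; substrate mix 12.5 µM H3K4me3, 25 µM 2-OG, 50 µM Fe(II), 100 µM ascorbate, 0.25 mM NAD⁺, 0.25 U/mL FDH; ΔRFU over 30 min.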
Large screens that a line does not name were inactive.

O=C1NC2(CCN(Cc3ccsc3)C2)COc2ccccc21 (centres undefined)	KDM5B inh 35µM
CCn1cc(C(=O)N2CCCC(C(=O)Nc3cccc(-c4cc5ccccc5[nH]4)c3)C2)cn1 (centres undefined)	KDM5B inh 28.2µM
Cc1cccc(C)c1NC(=O)Cn1ccn2nc3c(c2c1=O)CCCC3	none
Cc1ccc(-c2csc(Nc3ccc(O)cc3)n2)cc1C	none (no result: IP6K1 inh)
COc1ccc(CC(=O)NCCNC(=O)c2cccc(-c3ccc(C(F)(F)F)cc3)c2)cc1	none (no result: KDM5B inh)
O=C(Cn1ccn2nc(-c3ccccc3)c(CO)c2c1=O)Nc1ccccc1Cl	none
COc1ccc(C(=O)NC2CCN(c3ccc4nnc(C5CC5)n4n3)CC2)cc1	none (no result: KDM5B inh)
COc1cccc(-c2ccc(C(=O)N3CCC(NC(=O)Cc4cccc(Cl)c4)CC3)cc2)c1	none (no result: KDM5B inh)
CCN1CCN(CC(=O)NCc2ccc3[nH]c(-c4ccc(F)cc4)c(C)c3c2)CC1	KDM5B inh 32µM
Cc1cccc(CNC(=O)c2cc3n(n2)CC(c2ccc(Cl)cc2)OC3)c1 (centres undefined)	none
O=C(CCc1ccccc1)N1CCCN(c2cc(-c3ccc(Cl)cc3)[nH]n2)CC1	KDM5B inh inconclusive
O=C(NCc1nnc2c(-c3nc(C4CC4)no3)cccn12)c1ccc(F)c(F)c1	KDM5B inh inconclusive
CN(C)C[C@@H]1CN(c2ccccn2)C[C@H]1NC(=O)NC(C)(C)C	KDM5B inh 32µM
CCOc1ccc(NC(=O)c2cnn(-c3ccc(C)cc3)c2-n2cccc2)cc1	none (no result: IP6K1 inh)
c1cncc(-c2ccnc(NCCc3noc(C4CCCC4)n3)n2)c1	KDM5B inh 31.6µM
Cc1c(-c2ccccc2F)[nH]c2ccc(CNC(=O)CCN3CCCO3)cc12	KDM5B inh 25µM
COc1ccccc1-c1cccc(CN2CCC(NC(=O)c3ccccc3Cl)CC2)c1	none (no result: KDM5B inh)
O=C(CN1CCC(C(=O)c2ccccc2)CC1)NC1CCC(C(F)(F)F)CC1 (centres undefined)	none (no result: IP6K1 inh)
Cc1cc2cc(-c3c(C)noc3C)nc(-c3ccsc3)c2o1	KDM5B inh inconclusive
N#CCCN(C(=O)COc1ncnc2sc3c(c12)CCCC3)c1ccccc1	none (no result: IP6K1 inh)
O=C(NCc1ccccn1)c1ccc2c(c1)n(Cc1cccc(F)c1)c(=O)c1ccnn12	KDM5B inh 25µM
CCOC(=O)[C@@H]1CN(C(=O)OCC(C)C)[C@H]2c3ccc(OC)cc3O[C@@H]12	none (no result: KDM5B inh)
CC(C)c1nc2c(c(-c3ccc(Cl)cc3)n1)CCN(CC1CCCCC1)CC2	KDM5B inh 35µM
Cc1noc(C)c1-c1cc2cc(CN(C)C)oc2c(NCCc2ccccc2)n1	none
Cc1nc(CN2CC3(CCN(C)C3)c3cc(C(=O)Nc4ccc(F)cc4)ccc32)cs1 (centres undefined)	KDM5B inh 25µM
CNC(=O)c1cc(C2CC2)nc2c1c(C1CCN([S+](=O)([O-])c3ccccc3)C1)nn2C (centres undefined)	none (no result: KDM5B inh)
COc1ccccc1-c1cc(C(=O)NCc2c(C)cc(C)[nH]c2=O)c2c(c1)ncn2C	KDM5B inh inconclusive
C[S+](=O)([O-])c1ccc(-c2nc(C(=O)NC3CC3)n3ccccc23)cc1	none
Cc1cc(=O)n(CC(=O)Nc2cc(F)ccc2F)c(N2CCc3ccccc3C2)n1	KDM5B inh inconclusive
CC(C)(Oc1nn(CC2CCOCC2)c2ccccc12)C(=O)NCCc1ccccc1	KDM5B inh 35µM
CC(C)C(=O)N1[C@@H]2CC[C@H]1CC(NC(=O)c1ccc(F)cc1)C2 (some centres undefined)	none (no result: KDM5B inh)
CCOCCCNC(=O)c1c(C)noc1-c1ccc(OC)cc1	none
CCOc1ccccc1CNC(=O)c1cc2n(n1)CC(c1ccc(Cl)cc1)OC2 (centres undefined)	KDM5B inh inconclusive
CCOC(=O)C1c2c(OC)ccc3c2C(=CC(C)(C)CO3)CN1Cc1nccn1C (centres undefined)	none (no result: KDM5B inh)
O=C(CCCc1nc2ccccc2s1)N1CCc2c(nc3cc(-c4ccccc4)[nH]n3c2=O)C1	KDM5B inh inconclusive
O=C(Nc1ccccc1F)N1CCCN(c2ccc3nnc(-c4ccccc4)n3n2)CC1	none (no result: KDM5B inh)
N#CC1CCN(C(=O)c2nc3cccnc3n(Cc3ccccc3)c2=O)CC1	none (no result: KDM5B inh)
Cc1cnc2c(C(=O)N[C@H](C3CCNCC3)C3CC(O)C3)cnn2c1 (some centres undefined)	KDM5B inh 31.6µM
COc1ccc2c(c1)c(CN1CCc3nn(C)c(=O)n3CC1)cn2C	KDM5B inh 32µM
O=C(N[C@H]1CCN2C(=O)c3ccc(Cl)cc3NC(=O)[C@H]12)c1cccs1	none

Assay outcomes: PubChem BioAssay, National Center for Advancing Translational Sciences (NCATS)
